TDP1 cell CPT = DT40-hTDP1 cell growth loss with CPT; 420,000 compounds, 12% hits; chicken DT40 Tdp1-/-;hTDP1 cells + 20 nM CPT, ATP luminescence, 48 h; Potency, µM (top dose mostly 46.2 µM), most hits filed as inhibitors; also: nearly all actives have a fitted effect of over 55% in size
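Chicken DT40 Tdp1-/- cells complemented with human TDP1, 400 cells/well, exposed to compounds plus 20 nM camptothecin for at least 48 h at 37 C; viability read as ATP content by CellTiter-Glo luminescence.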
TDP1 inh = blocks human tyrosyl-DNA phosphodiesterase 1; recombinant TDP1, AlphaScreen DNA substrate cleavage; Potency, µM (highest dose often 130 µM), hits mostly inhibitors; 350,000 compounds, 0.28% hits; also: nearly all actives have a fitted effect of over 40% in size
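E. coli-derived human Tdp1, 1 nM final. Cpd preinc 15 min RT; substrate 15 nM final, 5 min RT; AS bead mix 10 ug/ml final, 10 min RT. Signal loss = tyrosine-FITC cleavage. No-enzyme wells = max signal.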
TDP1 cell noCPT = qHTS for Inhibitors of human tyrosyl-DNA phosphodiesterase 1 (TDP1): qHTS in cells in absence of CPT | DT40 Tdp1-/- hTDP1 cells, no CPT, ATP luminescence, 48 h | Potency, µM (top dose mostly 46.2 µM), hits mostly inhibitors | 420,000 compounds, 15% hits | AID 686978, 2013; also: nearly all actives have a fitted effect of over 55% in size
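Growth kinetics read by CellTiter-Glo luminescence after ≥48 hr at 37 °C. Cells: DT40 Tdp1-/- stably carrying human TDP1, 400 per well, compound exposure in the absence of CPT (DMSO vehicle).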
ClpP mod = qHTS Assay for Activators of ClpP; 340,000 compounds, 1.9% hits; purified B. subtilis ClpP, FRET peptide cleavage, 20 min; Potency, µM (doses to about 57.5 µM); ATP-dependent Clp protease proteolytic subunit (Bacillus subtilis (strain 168)), P80244; active = well fitted falling curve with a large enough effect; inconclusive = small, poorly fitted or top-dose-only effect; inactive = no such curve, though single readings can be large or run the other way; also: the source files actives as falling curves though it sought activators and does not explain the sign; nearly all actives have a fitted effect of over 65% in size
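ClpP 10 microg/mL final, pH 8 Tris/KCl buffer with BSA, glycerol, Tween-20; compound pinned in; FRET-FV substrate; RT 20 min; Ex320/Em430; ΔFRET vs ADEP 5.8 microM, DMSO, no enzyme.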
Large screens that a line does not name were inactive. In the library only some 17% were active in any assay of this set; here they are far more common. Unless noted, calls follow the shape of the dose curve; as a rule, active = well fitted curve in the direction sought with a large enough effect; inconclusive = small, poorly fitted or top-dose-only effect, or another doubt; inactive = no such curve, though single readings can be large; an effect the other way counts as inactive or inconclusive.

COc1ccc(CN(C(=O)CCC(=O)Nc2cc(C)on2)C(C(=O)NC(C)(C)C)c2cccc(OC)c2OC)cc1 (stereo not drawn)	none (no result: ClpP mod)
Cc1cc(C(=O)COC(=O)c2ccc(O)cc2)c(C)n1CC1CCCO1 (stereo not drawn)	none (no result: ClpP mod)
O=C1NCC(COc2ccc([N+](=O)[O-])cc2)O1 (stereo not drawn)	none (no result: TDP1 inh)
CCC1CN(C(=O)NCc2cccc(OC)c2)c2cc(Cl)ccc2O1 (stereo not drawn)	TDP1 cell CPT 15µM, TDP1 cell noCPT inconclusive
CC1CCCCN1S(=O)(=O)c1ccc(N(C(=O)c2cnccn2)C(C(=O)NC2CCCC2)c2cccs2)cc1 (stereo not drawn)	TDP1 cell CPT inconclusive, TDP1 cell noCPT 21µM
O=C1NC[C@H](CCCCN2C[C@H](Cc3ccc(O)cc3)N(CC3CCCCC3)C(=O)C2=O)N(CCC2CCCCC2)C1=O	none (no result: TDP1 inh)
CC1CCC/C=C/C(=O)c2c(O)cc(O)cc2CC(=O)O1 (stereo not drawn)	TDP1 cell CPT 4.6µM, TDP1 cell noCPT 4.1µM (no result: TDP1 inh)
COc1ccc([N+](=O)[O-])cc1N(CC(=O)NCC1CCCO1)S(C)(=O)=O (stereo not drawn)	none
O=C(O)c1ccc2c(ccc3nn(-c4ccc(/C=C/c5ccc(-n6nc7ccc8cc(C(=O)O)ccc8c7n6)cc5[S+](=O)([O-])[O-])c([S+](=O)([O-])[O-])c4)nc32)c1	TDP1 inh 2.5µM
CC1CC(C)CN(CCCNS(=O)(=O)c2ccc3c(c2)CCN3C(=O)C2CC2)C1 (stereo not drawn)	none
O=C(c1ccc(Cl)c(S(=O)(=O)N2CCCCC2)c1)N1CCCC1	none
CC1CCN(c2ccc(NC(=O)c3cccc(Cl)c3)cc2C(=O)O)CC1	none (no result: TDP1 inh)
COc1ccc(NC(=O)c2c(-c3ccccc3)noc2C)c(OC)c1	none
Cc1cc(NC(=O)CS(=O)(=O)c2cn(Cc3ccccc3Cl)c3ccccc23)no1	TDP1 cell CPT inconclusive, TDP1 cell noCPT inconclusive
COCCCNC(=O)CC1C[C@H](C(=O)N2CCCCC2)[C@@]2(C)c3[nH]c4ccc(OC)cc4c3CCN2C1=O (stereo partly drawn)	none
COc1ccccc1N1CCN(C(=O)c2[nH]c(C(F)(F)F)nc2-c2ccccc2)CC1	TDP1 cell CPT 6.5µM, TDP1 cell noCPT 5.8µM (no result: TDP1 inh)
CSCCC(C(=O)Nc1c(C)cccc1C)n1c(COc2ccc(C)cc2)nc2ccccc21 (stereo not drawn)	TDP1 cell CPT 12µM, TDP1 cell noCPT 9.2µM (no result: TDP1 inh)
COc1cc(/C=N\NC(=O)c2ccccc2F)ccc1Oc1ccc([N+](=O)[O-])cn1	TDP1 cell CPT 4.6µM, TDP1 cell noCPT 4.6µM
O=C1C=CC(=O)c2c(O)c(N3CCN(CCO)CC3)c(Cl)c(O)c21	TDP1 cell CPT 0.58µM, TDP1 cell noCPT 0.58µM (no result: TDP1 inh)
CCOc1ccc(NC(=O)CSc2nc3nc(C)c(Cc4ccccc4)c(C)n3n2)cc1	TDP1 cell CPT inconclusive, TDP1 cell noCPT inconclusive
Cc1ccc(S(=O)(=O)Cc2ccc(C(=O)N3CCN(c4cccc(Cl)c4)CC3)o2)cc1	TDP1 cell CPT 0.651µM, TDP1 cell noCPT 0.651µM
O=C(CN(Cc1ccccc1)C(=O)CCl)c1cccc(Br)c1	TDP1 cell CPT 9.2µM, TDP1 cell noCPT 16µM (no result: TDP1 inh)
CC(C)(C)C(=O)NC(=S)NCc1ccccc1	none
CC(=O)N1CCc2cc(S(=O)(=O)NCCC(=O)N3CCN(c4ccccn4)CC3)ccc21	TDP1 cell noCPT inconclusive
CON(c1nc(Cl)nc(N(C)C)n1)S(=O)(=O)c1ccc(C)cc1	TDP1 cell noCPT 16µM (no result: TDP1 inh, ClpP mod)
Cc1ccc(-c2nc3ccccc3[nH]2)s1	TDP1 cell CPT 9.2µM, TDP1 cell noCPT 16µM
Fc1ccc(Nc2nc(NCc3ccccc3)nc3ccsc23)cc1	TDP1 cell CPT 8.2µM, TDP1 cell noCPT 9.2µM, ClpP mod inconclusive (no result: TDP1 inh)
CCN1CCN(CCCNC(=O)c2cc3c(s2)-c2c(C)cccc2OC3)CC1	TDP1 cell CPT 4.6µM, TDP1 cell noCPT 5.8µM

Assay outcomes (PubChem)
